The text below walks through data of article PMC7862700, “An all-to-all approach to the identification of sequence-specific readers for epigenetic DNA modifications on cytosine”.

Holding throughout (test): DAPPL (digital affinity profiling via proximity ligation, sequencing); 10 mM Tris-HCl pH 7.5, 50 mM NaCl, 1 mM DTT, 4% glycerol, room temperature, 30 min; GST-TFs on glutathione beads, 16-mer random dsDNA library, 0.1% formaldehyde crosslink after washing; high values mean tight binding
Common to all, as to settings: protein: recombinant; tags: N-terminal GST; dsDNA, one strand shown

The target in one test is T1, ERF (Homo sapiens, UniProt P50548 1-548).
T1 sequence: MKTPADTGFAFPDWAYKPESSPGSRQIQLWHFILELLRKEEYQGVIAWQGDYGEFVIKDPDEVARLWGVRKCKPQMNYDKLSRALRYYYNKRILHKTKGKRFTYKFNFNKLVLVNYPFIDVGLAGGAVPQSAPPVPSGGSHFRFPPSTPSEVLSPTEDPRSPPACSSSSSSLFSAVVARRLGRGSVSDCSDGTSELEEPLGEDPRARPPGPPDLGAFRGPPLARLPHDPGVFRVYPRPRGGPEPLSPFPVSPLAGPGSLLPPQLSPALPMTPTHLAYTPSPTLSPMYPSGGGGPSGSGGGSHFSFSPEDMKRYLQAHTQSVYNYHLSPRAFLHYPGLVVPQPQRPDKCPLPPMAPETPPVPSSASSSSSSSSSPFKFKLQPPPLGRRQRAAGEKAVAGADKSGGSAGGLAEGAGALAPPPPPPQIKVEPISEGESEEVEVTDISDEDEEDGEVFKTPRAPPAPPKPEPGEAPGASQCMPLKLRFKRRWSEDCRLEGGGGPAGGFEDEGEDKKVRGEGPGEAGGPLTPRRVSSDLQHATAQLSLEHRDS
Summed up:
(§1)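 A tag-only sample was pooled with DNA-barcoded human transcription factors that had been expressed in yeast as GST fusions and captured on glutathione beads. The pools were incubated for 30 min at room temperature with 200 nmole of a random double-stranded 16-mer DNA library in Tris/NaCl/DTT/glycerol buffer, then washed, crosslinked with 0.1% formaldehyde, proximity-ligated (BsaI/T4 ligase, 1 h, 37 °C), PCR-amplified and sequenced on an Illumina NextSeq500. Binding signal is each hexamer's read frequency for a factor divided by its frequency for the tag-only sample.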

The next test concerns the target T2, ETV3L (Homo sapiens, UniProt Q6ZN32 1-361).
T2 sequence: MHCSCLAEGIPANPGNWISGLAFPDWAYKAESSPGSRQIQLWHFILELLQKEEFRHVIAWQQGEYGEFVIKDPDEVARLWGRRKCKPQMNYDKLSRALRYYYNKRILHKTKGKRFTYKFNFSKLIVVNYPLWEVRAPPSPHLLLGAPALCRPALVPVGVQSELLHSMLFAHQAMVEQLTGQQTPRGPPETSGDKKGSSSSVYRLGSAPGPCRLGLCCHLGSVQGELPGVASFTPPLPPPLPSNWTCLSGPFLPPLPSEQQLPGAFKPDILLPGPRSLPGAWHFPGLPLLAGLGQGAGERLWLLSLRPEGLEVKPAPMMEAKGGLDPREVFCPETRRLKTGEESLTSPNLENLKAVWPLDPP
Summed up: as §1

The target in a further test is T3, ETS2 (Homo sapiens, UniProt P15036 1-469).
T3 sequence: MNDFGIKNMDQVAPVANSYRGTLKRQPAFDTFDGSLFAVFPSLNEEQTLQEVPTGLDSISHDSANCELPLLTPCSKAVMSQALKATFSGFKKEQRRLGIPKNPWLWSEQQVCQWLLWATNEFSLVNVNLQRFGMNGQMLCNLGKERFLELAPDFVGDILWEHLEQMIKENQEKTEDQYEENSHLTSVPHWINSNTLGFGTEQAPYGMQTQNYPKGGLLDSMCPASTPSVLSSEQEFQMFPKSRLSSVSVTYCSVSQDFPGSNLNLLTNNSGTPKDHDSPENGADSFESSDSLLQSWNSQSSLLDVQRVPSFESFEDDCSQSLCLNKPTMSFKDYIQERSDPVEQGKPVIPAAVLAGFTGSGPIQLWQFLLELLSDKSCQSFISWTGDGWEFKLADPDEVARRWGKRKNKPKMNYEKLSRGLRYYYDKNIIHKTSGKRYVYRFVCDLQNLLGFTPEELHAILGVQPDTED
Put shortly: as §1

In the next test the target is T4, SPDEF (Homo sapiens, UniProt O95238 1-335).
T4 sequence: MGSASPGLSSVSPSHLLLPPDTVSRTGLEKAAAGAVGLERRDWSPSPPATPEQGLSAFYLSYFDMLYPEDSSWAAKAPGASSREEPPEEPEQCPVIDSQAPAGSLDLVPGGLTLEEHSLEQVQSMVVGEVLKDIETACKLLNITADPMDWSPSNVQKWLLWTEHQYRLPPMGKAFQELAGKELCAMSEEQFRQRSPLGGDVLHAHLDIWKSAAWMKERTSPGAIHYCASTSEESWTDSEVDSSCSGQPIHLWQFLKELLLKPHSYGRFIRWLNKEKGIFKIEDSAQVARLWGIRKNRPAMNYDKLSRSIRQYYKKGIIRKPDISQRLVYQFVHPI
Summed up:
as §1

The target in another test is T5, ETV7 (Homo sapiens, UniProt Q9Y603 1-341).
T5 sequence: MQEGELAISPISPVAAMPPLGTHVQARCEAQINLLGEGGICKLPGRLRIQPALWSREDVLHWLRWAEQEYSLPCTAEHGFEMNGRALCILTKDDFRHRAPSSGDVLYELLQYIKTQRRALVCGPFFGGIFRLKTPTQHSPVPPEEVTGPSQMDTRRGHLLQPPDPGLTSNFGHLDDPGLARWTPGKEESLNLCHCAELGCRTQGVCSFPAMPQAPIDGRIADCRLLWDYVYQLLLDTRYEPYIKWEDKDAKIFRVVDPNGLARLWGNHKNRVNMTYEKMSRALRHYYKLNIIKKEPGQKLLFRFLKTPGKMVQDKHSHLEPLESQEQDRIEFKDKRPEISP
Summed up: as §1

For a further test, the target named is T6, ELF5 (Homo sapiens, UniProt Q9UKW6-2 1-255).
T6 sequence: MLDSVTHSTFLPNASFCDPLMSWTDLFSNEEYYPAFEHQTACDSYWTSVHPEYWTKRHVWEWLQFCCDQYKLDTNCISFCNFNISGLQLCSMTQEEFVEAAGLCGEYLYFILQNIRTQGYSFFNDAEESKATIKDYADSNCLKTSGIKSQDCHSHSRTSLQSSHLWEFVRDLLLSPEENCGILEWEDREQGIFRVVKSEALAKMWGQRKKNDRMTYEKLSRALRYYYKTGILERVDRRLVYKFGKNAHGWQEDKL
Summed up:
as §1

The target in the next test is T7, ETV3 (Homo sapiens, UniProt P41162-2 1-143).
T7 sequence: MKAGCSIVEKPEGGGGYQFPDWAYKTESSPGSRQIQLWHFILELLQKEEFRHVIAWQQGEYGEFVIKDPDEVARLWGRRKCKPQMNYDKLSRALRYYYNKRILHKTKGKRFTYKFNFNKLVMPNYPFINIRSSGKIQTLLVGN
Summed up:
as §1

The target of the next test is ETV6 (Homo sapiens, UniProt P41212 1-452). Put shortly: as §1
Chain of ETV6 (P41212 whole entry): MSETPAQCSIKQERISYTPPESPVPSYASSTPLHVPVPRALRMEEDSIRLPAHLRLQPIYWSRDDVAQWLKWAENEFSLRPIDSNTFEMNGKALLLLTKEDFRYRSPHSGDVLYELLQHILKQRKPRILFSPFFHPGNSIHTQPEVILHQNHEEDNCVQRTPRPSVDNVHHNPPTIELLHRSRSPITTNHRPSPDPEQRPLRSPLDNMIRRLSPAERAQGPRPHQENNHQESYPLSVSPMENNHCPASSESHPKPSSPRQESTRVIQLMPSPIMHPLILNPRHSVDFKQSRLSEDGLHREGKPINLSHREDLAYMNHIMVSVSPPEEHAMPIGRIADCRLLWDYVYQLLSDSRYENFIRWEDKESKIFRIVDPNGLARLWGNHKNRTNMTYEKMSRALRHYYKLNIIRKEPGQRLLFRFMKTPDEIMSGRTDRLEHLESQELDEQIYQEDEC

Regarding AAAAAA, the binding signal was 1.35 fold enrichment (6-mer frequency, TF over GST control) with ERF; 1.28 fold enrichment (6-mer frequency, TF over GST control) with ETV3L; 1.34 fold enrichment (6-mer frequency, TF over GST control) in the test with ETS2; 1.21 fold enrichment (6-mer frequency, TF over GST control) with SPDEF; 1.31 fold enrichment (6-mer frequency, TF over GST control) in the test with ETV7; 1.29 fold enrichment (6-mer frequency, TF over GST control) with ELF5. Besides, the binding signal in the test with ETV3 was 1.33 fold enrichment (6-mer frequency, TF over GST control); with ETV6, 1.35 fold enrichment (6-mer frequency, TF over GST control).

With ACCTCC, the binding signal is 1.35 fold enrichment (6-mer frequency, TF over GST control) with ERF; 1.49 fold enrichment (6-mer frequency, TF over GST control) in the test with ETV3L; 1.41 fold enrichment (6-mer frequency, TF over GST control) in the test with ETS2; 1.5 fold enrichment (6-mer frequency, TF over GST control) in the test with SPDEF; 1.4 fold enrichment (6-mer frequency, TF over GST control) in the test with ETV7; 1.49 fold enrichment (6-mer frequency, TF over GST control) with ELF5. Besides, the binding signal with ETV3 was 1.33 fold enrichment (6-mer frequency, TF over GST control); with ETV6, 1.4 fold enrichment (6-mer frequency, TF over GST control).

Turning to ACATCA, the binding signal is 1.13 fold enrichment (6-mer frequency, TF over GST control) with ERF; 1.08 fold enrichment (6-mer frequency, TF over GST control) with ETV3L; 1.11 fold enrichment (6-mer frequency, TF over GST control) with ETS2; 1.07 fold enrichment (6-mer frequency, TF over GST control) with SPDEF; 1.1 fold enrichment (6-mer frequency, TF over GST control) with ETV7; 1.07 fold enrichment (6-mer frequency, TF over GST control) with ELF5. Also, the binding signal with ETV3 was 1.14 fold enrichment (6-mer frequency, TF over GST control); with ETV6, 1.16 fold enrichment (6-mer frequency, TF over GST control).

For the sequence ATTTGT, the binding signal with ERF is 1.34 fold enrichment (6-mer frequency, TF over GST control); in the test with ETV3L, 1.35 fold enrichment (6-mer frequency, TF over GST control); with ETS2, 1.36 fold enrichment (6-mer frequency, TF over GST control); in the test with SPDEF it was 1.33 fold enrichment (6-mer frequency, TF over GST control); with ETV7, 1.34 fold enrichment (6-mer frequency, TF over GST control); in the test with ELF5, 1.26 fold enrichment (6-mer frequency, TF over GST control). In addition, the binding signal in the test with ETV3 is 1.4 fold enrichment (6-mer frequency, TF over GST control); in the test with ETV6, 1.29 fold enrichment (6-mer frequency, TF over GST control).

Turning to AATGAA, the binding signal in the test with ERF is 1.29 fold enrichment (6-mer frequency, TF over GST control); with ETV3L, 1.19 fold enrichment (6-mer frequency, TF over GST control); with ETS2 it was 1.15 fold enrichment (6-mer frequency, TF over GST control); with SPDEF, 1.04 fold enrichment (6-mer frequency, TF over GST control); in the test with ETV7, 1.18 fold enrichment (6-mer frequency, TF over GST control); with ELF5, 1.22 fold enrichment (6-mer frequency, TF over GST control). The binding signal with ETV3 is 1.17 fold enrichment (6-mer frequency, TF over GST control); with ETV6, 1.23 fold enrichment (6-mer frequency, TF over GST control).

Take GTCCCT: the binding signal in the test with ERF is 1.22 fold enrichment (6-mer frequency, TF over GST control); with ETV3L, 1.16 fold enrichment (6-mer frequency, TF over GST control); in the test with ETS2, 1.31 fold enrichment (6-mer frequency, TF over GST control); with SPDEF, 1.37 fold enrichment (6-mer frequency, TF over GST control); with ETV7, 1.22 fold enrichment (6-mer frequency, TF over GST control); with ELF5 it was 1.23 fold enrichment (6-mer frequency, TF over GST control). Moreover, the binding signal is 1.26 fold enrichment (6-mer frequency, TF over GST control) with ETV3 and 1.21 fold enrichment (6-mer frequency, TF over GST control) with ETV6.

For AGTGTT, the binding signal in the test with ERF was 1.13 fold enrichment (6-mer frequency, TF over GST control); in the test with ETV3L, 1.1 fold enrichment (6-mer frequency, TF over GST control); in the test with ETS2, 1.1 fold enrichment (6-mer frequency, TF over GST control); in the test with SPDEF it was 1.13 fold enrichment (6-mer frequency, TF over GST control); in the test with ETV7, 1.14 fold enrichment (6-mer frequency, TF over GST control); with ELF5 it was 1.3 fold enrichment (6-mer frequency, TF over GST control). The binding signal with ETV3 was 1.08 fold enrichment (6-mer frequency, TF over GST control); with ETV6, 1.11 fold enrichment (6-mer frequency, TF over GST control).

GCTCGT: the binding signal was 1.2 fold enrichment (6-mer frequency, TF over GST control) in the test with ERF; 1.23 fold enrichment (6-mer frequency, TF over GST control) in the test with ETV3L; 1.12 fold enrichment (6-mer frequency, TF over GST control) with ETS2; 1.15 fold enrichment (6-mer frequency, TF over GST control) with SPDEF; 1.11 fold enrichment (6-mer frequency, TF over GST control) in the test with ETV7; 1.1 fold enrichment (6-mer frequency, TF over GST control) with ELF5. The binding signal with ETV3 was 1.15 fold enrichment (6-mer frequency, TF over GST control); in the test with ETV6 it was 1.16 fold enrichment (6-mer frequency, TF over GST control).
